Data on eight compounds can be found in ChEMBL document CHEMBL3988442, “University of Dundee, Small-Polar-MMV Screening Library” (2021).

For some of these results: Measured potencies and affinities stand elsewhere.

Holding throughout (design): scale not given: direction of the effect not stated beside the values
Test [1] addresses Protein translocase subunit SecA (Escherichia coli (strain K12)) (UniProt P10408). As to the kind of experiment: Assay to Identify E. coli SecA ATPase Inhibitors. In kind it is functional. To be noted: 30 µM.
For test [2], the target named is T1, Ubiquitin-activating enzyme e1, putative (Leishmania donovani (strain BPK282A1)) (UniProt E9BSI1).
T1 sequence (whole entry): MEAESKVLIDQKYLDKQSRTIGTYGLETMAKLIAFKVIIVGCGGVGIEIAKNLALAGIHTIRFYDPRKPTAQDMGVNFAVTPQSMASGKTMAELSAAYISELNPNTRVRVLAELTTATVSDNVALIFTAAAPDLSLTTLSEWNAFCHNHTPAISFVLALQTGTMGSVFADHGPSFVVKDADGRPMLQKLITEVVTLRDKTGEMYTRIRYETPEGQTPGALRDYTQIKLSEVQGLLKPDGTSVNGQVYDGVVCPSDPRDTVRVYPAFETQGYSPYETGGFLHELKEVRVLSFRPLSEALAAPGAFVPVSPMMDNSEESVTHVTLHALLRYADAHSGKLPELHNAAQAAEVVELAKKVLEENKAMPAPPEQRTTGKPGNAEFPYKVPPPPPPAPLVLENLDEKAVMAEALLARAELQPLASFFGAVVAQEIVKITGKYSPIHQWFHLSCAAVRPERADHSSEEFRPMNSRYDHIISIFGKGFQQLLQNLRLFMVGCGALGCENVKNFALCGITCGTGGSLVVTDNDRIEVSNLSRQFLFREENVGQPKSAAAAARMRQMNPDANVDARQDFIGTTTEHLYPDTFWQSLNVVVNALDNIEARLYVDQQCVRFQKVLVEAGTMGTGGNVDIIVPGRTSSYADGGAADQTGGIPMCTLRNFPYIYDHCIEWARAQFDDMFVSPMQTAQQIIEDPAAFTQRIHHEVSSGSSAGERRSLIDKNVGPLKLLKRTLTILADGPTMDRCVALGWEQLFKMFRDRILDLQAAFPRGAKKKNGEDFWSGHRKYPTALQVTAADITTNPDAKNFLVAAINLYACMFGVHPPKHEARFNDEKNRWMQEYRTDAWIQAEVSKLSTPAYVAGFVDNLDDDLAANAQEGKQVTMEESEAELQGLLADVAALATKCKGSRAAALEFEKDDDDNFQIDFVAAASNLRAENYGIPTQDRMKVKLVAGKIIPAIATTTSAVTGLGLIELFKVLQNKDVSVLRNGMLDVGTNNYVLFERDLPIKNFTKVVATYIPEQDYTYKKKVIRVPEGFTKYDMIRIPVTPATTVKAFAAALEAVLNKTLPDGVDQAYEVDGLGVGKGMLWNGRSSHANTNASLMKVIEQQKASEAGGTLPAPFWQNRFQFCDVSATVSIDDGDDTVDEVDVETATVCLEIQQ
The experiment in a line: Leishmania donovani Ubiquitin Activating Enzyme (LdE1). Format: functional. To be noted: 30 µM.

Test [3] addresses AMP-activated protein kinase, AMPK (Homo sapiens) (UniProt P54646+O43741+P54619+Q9UGJ0+Q9Y478+Q13131+Q9UGI9). The experiment in a line: AMP-dependent Kinase enzyme assay. An in vitro enzyme assay that detects ADP turnover that is directly proportional to AMPK activity. This uses naive AMPK that is activated during the assay with MK-8722. In kind it is functional. Particulars: 30 µM.

For test [4], the target named is Sialic acid-binding Ig-like lectin 9 (Homo sapiens) (UniProt Q9Y336). As to the kind of experiment: Hs-Siglec9 ALPHAscreen SOP 20170721. Particulars: 10 µM. On the technique in general: Alpha assays give light when donor and acceptor beads are brought close together.
For a further test, the system named is Trypanosoma cruzi. As to the kind of experiment: Trypanosoma cruzi phosphomannomutase and mannose-1-phosphate guanylyltransferase assay. Format: functional. Particulars: 10 µM.
Test [5] concerns the target T2, Arginase-2, mitochondrial (Homo sapiens) (UniProt P78540).
T2 sequence (whole entry): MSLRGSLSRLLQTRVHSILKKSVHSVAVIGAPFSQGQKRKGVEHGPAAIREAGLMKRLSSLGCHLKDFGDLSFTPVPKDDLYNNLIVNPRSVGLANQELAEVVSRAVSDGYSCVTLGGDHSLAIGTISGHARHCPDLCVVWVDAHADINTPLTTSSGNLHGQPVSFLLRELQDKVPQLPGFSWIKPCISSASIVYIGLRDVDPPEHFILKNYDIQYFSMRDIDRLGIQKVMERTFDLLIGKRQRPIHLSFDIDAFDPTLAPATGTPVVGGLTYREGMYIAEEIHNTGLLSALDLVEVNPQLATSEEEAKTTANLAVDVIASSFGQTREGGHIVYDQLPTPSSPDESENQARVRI
The experiment in a line: in vitro enzyme assay to detect the production of urea directly proportional to the activity of Arginase II. Note: in the data most compounds retested in dose-response had high values. Format: functional. To be noted: 33.3 µM.

Test [6] addresses T3, Proteasome subunit beta (Trypanosoma cruzi) (UniProt O96673).
T3 sequence (whole entry): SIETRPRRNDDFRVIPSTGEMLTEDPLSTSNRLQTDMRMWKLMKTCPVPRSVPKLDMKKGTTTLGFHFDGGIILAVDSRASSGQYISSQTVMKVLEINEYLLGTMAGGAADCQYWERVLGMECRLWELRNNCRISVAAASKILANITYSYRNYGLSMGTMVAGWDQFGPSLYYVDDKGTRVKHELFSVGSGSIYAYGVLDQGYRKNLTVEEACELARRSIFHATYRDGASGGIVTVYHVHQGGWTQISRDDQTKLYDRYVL
As to the kind of experiment: Trypanosoma cruzi proteasome chymotrypsin-like activity (TcProtChymo) assay. Note: in the data most compounds retested in dose-response had high values. In kind it is functional. Particulars: 9.37 µM.

A further test is filed under the species Homo sapiens. The experiment in a line: To identify inhibition of the IFN signalling (Jak-Stat) pathway via expression of an eGFP reporter gene under the control of an IFN-stimulated response element (ISRE) containing MxA promoter. Particulars: 30 µM. In kind it is functional.
Test [7] concerns the target T4, Tyrosyl-tRNA synthetase, putative (Trypanosoma cruzi (strain CL Brener)) (UniProt Q4DSP6).
T4 sequence (whole entry): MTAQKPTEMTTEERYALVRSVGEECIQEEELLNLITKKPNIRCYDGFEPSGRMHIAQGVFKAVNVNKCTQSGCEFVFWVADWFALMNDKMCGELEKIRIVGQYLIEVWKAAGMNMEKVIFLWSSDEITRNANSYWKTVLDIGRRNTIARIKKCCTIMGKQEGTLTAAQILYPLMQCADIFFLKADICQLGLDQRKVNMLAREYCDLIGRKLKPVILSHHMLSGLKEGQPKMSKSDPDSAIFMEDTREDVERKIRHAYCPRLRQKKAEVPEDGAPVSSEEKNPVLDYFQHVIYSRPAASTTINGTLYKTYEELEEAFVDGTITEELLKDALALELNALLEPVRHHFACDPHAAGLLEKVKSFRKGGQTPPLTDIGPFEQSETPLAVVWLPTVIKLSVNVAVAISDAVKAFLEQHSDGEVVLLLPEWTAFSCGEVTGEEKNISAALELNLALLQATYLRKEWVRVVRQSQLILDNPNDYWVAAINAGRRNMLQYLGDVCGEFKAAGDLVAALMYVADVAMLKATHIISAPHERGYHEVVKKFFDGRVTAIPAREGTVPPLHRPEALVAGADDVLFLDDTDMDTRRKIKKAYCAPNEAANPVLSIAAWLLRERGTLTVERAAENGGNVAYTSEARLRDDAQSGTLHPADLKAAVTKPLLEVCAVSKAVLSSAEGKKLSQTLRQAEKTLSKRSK
The experiment in a line: Trypanosoma cruzi tyrosyl tRNA synthetase (TcYRS) _High Tyrosine SOP. Note: in the data most compounds retested in dose-response had high values. In kind it is functional. Particulars: 30 µM.

Test [8] has as its target T4, Tyrosyl-tRNA synthetase, putative (Trypanosoma cruzi (strain CL Brener)). As to the kind of experiment: Trypanosoma cruzi tyrosyl tRNA synthetase (TcYRS) SOP. Format: functional. Particulars: 30 µM.
The target in test [9] is Chromo domain-containing protein 1 (Saccharomyces cerevisiae (strain ATCC 204508 / S288c) (Baker's yeast)) (UniProt P32657). The experiment in a line: ScCHD-1 Enzyme Inhibition Assay. Note: in the data most compounds retested in dose-response had high values. In kind it is functional. To be noted: 30 µM.
Chromo domain-containing protein 1 (Saccharomyces cerevisiae (strain ATCC 204508 / S288c) (Baker's yeast)), sequence (P32657 whole entry, the tested form may be a part): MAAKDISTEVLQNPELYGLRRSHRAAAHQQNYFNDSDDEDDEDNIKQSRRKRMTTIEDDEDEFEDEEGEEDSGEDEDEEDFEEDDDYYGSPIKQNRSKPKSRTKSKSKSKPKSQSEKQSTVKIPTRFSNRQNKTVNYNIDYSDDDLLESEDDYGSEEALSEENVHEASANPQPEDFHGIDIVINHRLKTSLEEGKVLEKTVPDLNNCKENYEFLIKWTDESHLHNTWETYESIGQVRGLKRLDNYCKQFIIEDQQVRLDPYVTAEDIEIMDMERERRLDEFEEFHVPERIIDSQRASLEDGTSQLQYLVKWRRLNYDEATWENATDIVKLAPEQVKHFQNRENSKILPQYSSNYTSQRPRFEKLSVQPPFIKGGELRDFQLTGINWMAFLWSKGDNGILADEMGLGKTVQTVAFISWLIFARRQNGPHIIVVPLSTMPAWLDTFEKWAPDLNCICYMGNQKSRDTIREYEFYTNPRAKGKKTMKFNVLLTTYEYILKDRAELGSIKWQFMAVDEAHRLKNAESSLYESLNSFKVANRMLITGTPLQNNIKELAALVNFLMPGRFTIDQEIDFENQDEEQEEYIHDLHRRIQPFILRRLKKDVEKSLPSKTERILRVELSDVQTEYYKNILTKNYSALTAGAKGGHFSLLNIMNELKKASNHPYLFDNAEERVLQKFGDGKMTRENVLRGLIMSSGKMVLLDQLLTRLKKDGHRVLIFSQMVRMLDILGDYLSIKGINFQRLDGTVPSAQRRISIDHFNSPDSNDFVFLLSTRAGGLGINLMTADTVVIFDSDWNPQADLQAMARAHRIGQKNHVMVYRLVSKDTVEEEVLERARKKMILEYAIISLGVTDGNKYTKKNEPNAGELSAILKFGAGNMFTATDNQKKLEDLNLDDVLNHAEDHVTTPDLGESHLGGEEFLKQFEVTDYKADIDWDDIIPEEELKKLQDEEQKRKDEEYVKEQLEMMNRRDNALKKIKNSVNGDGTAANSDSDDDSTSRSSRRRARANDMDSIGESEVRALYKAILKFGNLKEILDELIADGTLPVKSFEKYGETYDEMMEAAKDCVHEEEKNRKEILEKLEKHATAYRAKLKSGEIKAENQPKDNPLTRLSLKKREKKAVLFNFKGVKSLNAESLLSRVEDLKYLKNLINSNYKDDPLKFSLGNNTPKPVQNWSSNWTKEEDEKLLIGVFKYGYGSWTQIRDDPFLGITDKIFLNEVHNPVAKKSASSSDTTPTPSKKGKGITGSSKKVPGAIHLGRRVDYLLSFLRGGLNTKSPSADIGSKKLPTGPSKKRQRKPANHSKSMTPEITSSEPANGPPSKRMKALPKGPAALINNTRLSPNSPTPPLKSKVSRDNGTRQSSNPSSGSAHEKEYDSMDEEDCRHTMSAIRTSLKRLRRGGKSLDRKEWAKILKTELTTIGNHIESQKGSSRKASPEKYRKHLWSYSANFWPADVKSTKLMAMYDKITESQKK

Protein translocase subunit SecA (Escherichia coli (strain K12)), sequence (P10408 whole entry): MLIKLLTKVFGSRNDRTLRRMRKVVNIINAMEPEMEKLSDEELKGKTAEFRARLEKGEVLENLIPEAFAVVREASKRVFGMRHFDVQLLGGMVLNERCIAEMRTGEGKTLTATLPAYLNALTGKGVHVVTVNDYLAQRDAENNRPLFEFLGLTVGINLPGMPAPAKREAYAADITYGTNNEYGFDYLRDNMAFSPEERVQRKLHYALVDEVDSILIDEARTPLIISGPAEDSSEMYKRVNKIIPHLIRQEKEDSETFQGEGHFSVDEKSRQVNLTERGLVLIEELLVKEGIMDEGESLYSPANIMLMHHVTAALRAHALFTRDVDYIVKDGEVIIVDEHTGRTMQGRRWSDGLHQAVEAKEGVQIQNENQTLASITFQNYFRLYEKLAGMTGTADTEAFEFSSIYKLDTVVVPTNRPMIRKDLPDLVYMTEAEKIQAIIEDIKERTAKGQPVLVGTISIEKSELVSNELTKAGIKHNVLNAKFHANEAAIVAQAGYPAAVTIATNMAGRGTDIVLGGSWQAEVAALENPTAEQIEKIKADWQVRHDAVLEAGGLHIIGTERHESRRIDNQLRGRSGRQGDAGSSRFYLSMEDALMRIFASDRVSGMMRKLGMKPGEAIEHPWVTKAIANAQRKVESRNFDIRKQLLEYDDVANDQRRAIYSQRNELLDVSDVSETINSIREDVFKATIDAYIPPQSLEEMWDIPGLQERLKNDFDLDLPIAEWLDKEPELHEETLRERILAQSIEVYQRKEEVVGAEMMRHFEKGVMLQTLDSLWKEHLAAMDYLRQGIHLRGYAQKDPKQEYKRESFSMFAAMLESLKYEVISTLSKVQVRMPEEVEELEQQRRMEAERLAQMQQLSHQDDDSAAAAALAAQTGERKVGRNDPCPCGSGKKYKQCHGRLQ
Sialic acid-binding Ig-like lectin 9 (Homo sapiens), sequence (Q9Y336 whole entry): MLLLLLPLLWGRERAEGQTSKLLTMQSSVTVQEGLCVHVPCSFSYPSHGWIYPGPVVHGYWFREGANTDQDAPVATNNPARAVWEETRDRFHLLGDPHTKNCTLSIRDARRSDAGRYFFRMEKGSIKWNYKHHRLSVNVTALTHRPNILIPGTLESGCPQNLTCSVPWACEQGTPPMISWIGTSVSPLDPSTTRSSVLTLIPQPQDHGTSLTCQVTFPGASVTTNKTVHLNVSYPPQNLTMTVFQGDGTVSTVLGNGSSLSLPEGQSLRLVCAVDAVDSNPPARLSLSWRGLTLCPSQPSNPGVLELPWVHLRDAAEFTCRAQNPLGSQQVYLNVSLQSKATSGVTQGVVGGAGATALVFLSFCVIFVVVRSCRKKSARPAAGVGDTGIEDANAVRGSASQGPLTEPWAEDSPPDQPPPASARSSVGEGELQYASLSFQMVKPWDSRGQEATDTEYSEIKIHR

As for `COCCOc1ccccc1C(=O)N1CCCCC1c1nccs1` (stereo not drawn), the Percent Effect in test [1] was -5.08%; in test [2], 5.41%; in test [3], -31.5%; in [4], 16.3%; in the test with Trypanosoma cruzi it was 7.45%; in [5] it was -2.81%. In addition, the Percent Effect is 2.52% in [6]; -0.874% in the test listed under Homo sapiens; 4.43% in [7]; 11.1% in [8]; -14.3% in test [9].

On to `Cc1nc(CNC(=O)NCC(O)c2cccc(Cl)c2)cs1` (stereo not drawn), for which the Percent Effect was -1.26% in test [1]; 2.7% in test [2]; -4.33% in [3]; 3.81% in [4]; -8.69% in the test on Trypanosoma cruzi; -4.29% in test [5]. Besides, the Percent Effect in test [6] is 23.4%; in the test filed under Homo sapiens, 6.47%; in test [7] it was 0.529%; in [8], 4.88%; in test [9], -3.89%.

Consider `Cc1ncsc1CN1CC[C@H]2OCC[C@@]2(C(=O)NC(C)C)C1`, for which the Percent Effect in test [1] is -3.99%; in [2], 0%; in test [3], 6.03%; in test [4] it was -6.45%; with Trypanosoma cruzi, -3.25%; in test [5], 0.645%. Besides, the Percent Effect in test [6] is 0.87%; in the test listed under Homo sapiens it was 30.1%; in [7] it was -1.06%; in test [8] it was -8.97%; in [9], 0.0917%.

As to `Cc1nc(C2CCCN2C(=O)c2ccccc2)ncc1C(N)=O` (stereo not drawn), the Percent Effect in [1] is -3.32%; in test [2] it was 10.7%; in test [3], 3.14%; in test [4], 7.6%; in the test with Trypanosoma cruzi, 1.97%; in test [5], -3.96%. In addition, the Percent Effect in [6] was 3.79%; in the test filed under Homo sapiens it was 22.3%; in test [7] it was 5.32%; in [8] it was 14.1%; in test [9] it was -6.6%.

Take `COc1ccnc(N2CCN(C(=O)c3csc(C4CC4)n3)CC2)n1`: the Percent Effect is -4.82% in [1]; 2.7% in test [2]; 2.76% in test [3]; -1.98% in test [4]; -2.05% in the test with Trypanosoma cruzi; 4.22% in test [5]. The Percent Effect in test [6] is -0.601%; in the test filed under Homo sapiens, 0.351%; in test [7] it was 0%; in test [8], 8.64%; in test [9], -4.46%.

Turning to `FC(F)(F)c1cc(N2CCc3ncnc(NC4CC4)c3CC2)ncn1`, the Percent Effect was -1.41% in test [1]; 13.3% in test [2]; 11.7% in test [3]; -4.57% in [4]; -3.86% in the test on Trypanosoma cruzi; -57.5% in [5]. Also, the Percent Effect is 14.4% in [6]; 10.9% in the test listed under Homo sapiens; 5.21% in [7]; -5% in [8]; -8.14% in test [9].

For the compound `Cc1cccc(-c2nc(CN3CCc4c(ncn4C)C3)no2)c1`, the Percent Effect was -6.97% in test [1]; 2.6% in test [2]; -1.39% in test [3]; -3.74% in test [4]; -7.12% in the test on Trypanosoma cruzi; 0.356% in test [5]. The Percent Effect in [6] was 2.7%; in the test filed under Homo sapiens, 21.7%; in test [7] it was -0.971%; in test [8], -2.44%; in test [9] it was -2.23%.

Turning to `Cc1cc(CNC(=O)NC(C)c2ccncc2)no1` (stereo not drawn), the Percent Effect in test [1] is -0.908%; in test [2], 7.79%; in test [3], 2.08%; in [4], 2.87%; with Trypanosoma cruzi, -8.36%; in test [5] it was -1.38%. For the same compound, the Percent Effect in test [6] was 12.7%; in the test listed under Homo sapiens it was 11.9%; in test [7], 2.15%; in [8], 6.17%; in test [9] it was -1.85%.
